Test results as given in PubChem BioAssay AID833 (The Scripps Research Institute Molecular Screening Center, 2007).
In all, about 16,000 compounds went through this assay and about 80 (0.5%) were called active. The sample holds actives, similar compounds and a random draw of the others, so the mix is not that of the screen. Unmarked numbers belong to inactive results. No stated cut-off is given here; in the data, active means activation above about 15%; inactive means the rest.

Target: Galanin receptor type 2 (Rattus norvegicus) (UniProt O08726)
Sequence (O08726 whole entry, looked up): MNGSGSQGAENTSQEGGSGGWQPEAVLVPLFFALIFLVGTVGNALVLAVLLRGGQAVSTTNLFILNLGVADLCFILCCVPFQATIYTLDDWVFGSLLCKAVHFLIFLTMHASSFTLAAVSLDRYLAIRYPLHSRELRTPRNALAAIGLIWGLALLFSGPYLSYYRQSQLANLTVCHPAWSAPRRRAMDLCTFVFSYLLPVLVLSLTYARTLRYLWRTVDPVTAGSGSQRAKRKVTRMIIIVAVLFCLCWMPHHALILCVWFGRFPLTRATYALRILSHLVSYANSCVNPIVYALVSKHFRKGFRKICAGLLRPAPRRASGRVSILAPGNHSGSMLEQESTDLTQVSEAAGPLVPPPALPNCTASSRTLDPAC
Test: agonists of rat galanin receptor 2 (GALR2) (AID 833)
Settings: cell-based GALR2 agonist screen; at 10 µM; stronger effect = higher value

| Compound | activation |
| --- | --- |
| CN([C@H]1CCN2CCc3ccccc3C2C1)S(C)(=O)=O (some centres not stated) | -4.21% |
| COC(=O)c1ccc2snnc2c1 | -2.44% |
| COc1ccc(C2CC(c3cccs3)=Nc3ccccc3S2)c(Cl)c1OC (configuration not stated) | -10.3% |
| CCOC(=O)c1ccc(NC)c(N)c1 | -7.18% |
| CNC(=S)NNC(=O)c1cc(C)on1 | -5.05% |
| CC1(C)CC(=O)C=C(N2CCOCC2)C1 | -5.82% |
| CCCCNc1nc(N)ns1 | -3.61% |
| O=C1NCCN1CCNS(=O)(=O)c1cc(Cl)sc1Cl | -5.62% |
| CCc1ccnc(NS(=O)(=O)c2ccc3c(c2)OCCO3)c1 | -1.48% |
| C#CC(C)(CC)OCC(O)CS(=O)(=O)O (configuration not stated) | -5.43% |
| O=C(Cc1cc(F)cc(F)c1)n1nccc1-c1cccs1 | -4.48% |
| FC(F)(F)c1csc(N/N=C/c2ccccc2Cl)n1 | -13.1% |
| Cc1nc(-c2cccnc2)nc(N2CCCN(Cc3ccc(F)cc3)CC2)c1Cl | -9.09% |
| C=C(C)c1cccc(C(C)(C)NC(=O)CC(C)=O)c1 | -4.52% |
| CC(C)(C)NC(=O)NCC(c1ccc[nH]1)C(F)(F)F (configuration not stated) | -6.65% |
| CN(NC(=O)c1ccc(Cl)s1)c1cnn(-c2cc(Cl)cc(Cl)c2)c(=O)c1Cl | -2.83% |
| N#Cc1ccc(N2CCN(C(=O)c3ccco3)CC2)cc1 | -9.07% |
| Cc1cc(C2=CSC3=NCCN23)ccc1Cl | -7.84% |
| Cc1csc(/N=C/N(C)C)c1C#N | -4.03% |
| COc1ccc(NC(=S)Nc2ccc(F)cc2F)c([N+](=O)[O-])c1 | -8.62% |
| N#Cc1c(-c2cccs2)cc(-c2cccs2)nc1N | 10.7% |
| c1csc(-c2ccc(-c3ccon3)s2)c1 | -4.74% |
| CCOC(=O)c1c(NC(=S)NC)sc2c1CCCC2 | -0.11% |
| CCOC(=O)c1c(NS(=O)(=O)c2cccc3nsnc23)sc(C)c1C | -6.04% |
| Cc1ccc(NC(=O)c2ccccc2NC(=O)c2ccccc2)cc1 | -2.58% |
| O=C(O)CC1(CC(=O)Nc2ccc(N3CCCCC3)cc2)CCCCC1 | -3.41% |

| Compound | activation |
| --- | --- |
| N#C/C(=C\c1cccs1)C(=O)NCCc1c[nH]c2ccccc12 | -5.34% |
| COC(=O)c1c(C)noc1-c1ccno1 | -5.48% |
| O=C(Nc1ccc2c(c1)OCCO2)c1cnccn1 | 6.11% |
| O=C(Nc1ccccc1N1CCOCC1)NC1CCN(C(=O)OCc2ccccc2)CC1 | -4.03% |
| N/C(=N\OCc1noc(-c2ccsc2)n1)c1ccc(C(F)(F)F)cc1 | -8% |
| NS(=O)(=O)c1cc(Br)ccc1I | -1.14% |
| O=C(N[C@@H](Cc1ccc(O)cc1)C(=O)O)OCc1ccccc1 | -5.07% |
| Cc1cc(CNCC(O)C(F)(F)F)no1 (configuration not stated) | -7.81% |
| CC(C)S(=O)(=O)c1cscc1N/C=C(/C#N)C(=O)c1cccs1 | -2.65% |
| CCOC(=O)NC(=S)NC12CC3CC(CC(C3)C1)C2 | -2.11% |
| Cc1ccc(S(=O)(=O)NNC(=O)c2ccccc2N)cc1 | -6.6% |
| Fc1cccc(Cl)c1CSc1nccn1-c1cccnc1 | -3.88% |
| CC1=C(C(=O)O)N2C(=O)[C@H](NC(=O)[C@@H](N)c3ccccc3)C2SC1 (some centres not stated) | 22.8% (active) |
| Cc1ccc(Sc2cc(C)c(C)cc2N)c(C)c1 | -6.96% |
| CC(=O)c1ccc(C#Cc2ccccc2)cc1 | -6.33% |
| Cn1c(SCC(=O)c2ccc(Cl)cc2)nnc1-c1cnccc1C(F)(F)F | -8.49% |
| CSc1nsc(SC)c1C(=O)Nc1cc(C(F)(F)F)cc(C(F)(F)F)c1 | -4.92% |
| Fc1ccc(Oc2nc(Oc3ccc(F)cc3)nc(N3CCSCC3)n2)cc1 | -8.25% |
| N/C(CC(=O)Nc1ccc(F)c(Cl)c1)=N\O | -6.66% |
| CCOC(=O)/C=C(/Nc1ccccc1SC)c1ccccc1 | -8.09% |
| O=c1[nH]c2ccccc2s1 | -3.62% |
| COc1ccc(S(=O)c2ccccc2C(=O)O)c(C(=O)O)c1 (configuration not stated) | -7.55% |
| COC(=O)c1cc(OC)c(OC)cc1NS(=O)(=O)c1ccsc1C(=O)OC | -7.2% |
| N/C(=N\O)c1ccc2nonc2c1 | -8.97% |
| N#CC(C#N)=Cc1cccn1-c1ccc(C(F)(F)F)cc1 | -6.03% |
| Cn1cnnc1SC/C=C/c1ccccc1 | -6.61% |
